Experimental data: the supplement of paper PMC8975748
Counter-ions that a name gives are not always drawn. ± gives the standard deviation of the averaged measurements.

Assays:
[1] = system: Saccharomyces cerevisiae BY4741 SeMeCo community; test: mean cell size (pixel area) (pixels); higher = larger cells; details: 10 µM; 24 h; SM minimal medium
Summary of the method: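 Mean cell pixel area per well was measured in a four-plasmid fluorescent community of Saccharomyces cerevisiae BY4741, where every plasmid complements one auxotrophy and carries a fluorescent marker. Cells from an overnight preculture at OD600 = 1.0 were diluted to OD600 = 0.3 and dispensed at 70 µl into 384-well plates acoustically predosed with drug to a final 10 µM in SM medium. Incubation lasted 24 h, followed by paraformaldehyde fixation, automated confocal imaging and analysis in Harmony. Reported figures are averaged over 3 replicates. Same SeMeCo high-content imaging drug screen: Selleck FDA-approved drugs at 10 µM, 24 h in SM medium, 384-well plates, 3 replicates.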

[2] = system: Saccharomyces cerevisiae BY4741 SeMeCo community; test: z-score of prototroph abundance vs DMSO median; higher = larger share of this subpopulation than in DMSO controls; details: 10 µM; 24 h; SM minimal medium; subpopulation (auxotrophy): Prototroph
Summary of the method: (§1)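 Four plasmids, each restoring a single auxotrophy and encoding a distinct fluorescent protein, were carried by a Saccharomyces cerevisiae BY4741 community. After overnight growth to OD600 1.0 and dilution to 0.3, 70 µl per well was grown for 24 h in minimal SM medium on 384-well plates acoustically predosed with library drugs at 10 µM final. Following paraformaldehyde fixation, automated confocal microscopy was used, with single-auxotroph fluorescent strains defining thresholds and autofluorescence correction. Subpopulation abundance was then scored as a z-score against the vehicle-well median.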

[3] = system: Saccharomyces cerevisiae BY4741 SeMeCo community; test: z-score of subpopulation abundance vs DMSO median, subpopulation auxotrophic for M; higher = larger share of this subpopulation than in DMSO controls; details: 10 µM; 24 h; SM minimal medium; subpopulation (auxotrophy): M
Summary of the method: as §1

[4] = system: Saccharomyces cerevisiae BY4741 SeMeCo community; test: z-score of subpopulation abundance vs DMSO median, subpopulation auxotrophic for L; higher = larger share of this subpopulation than in DMSO controls; details: 10 µM; 24 h; SM minimal medium; subpopulation (auxotrophy): L
Summary of the method: as §1

[5] = system: Saccharomyces cerevisiae BY4741 SeMeCo community; test: z-score of subpopulation abundance vs DMSO median, subpopulation auxotrophic for H; higher = larger share of this subpopulation than in DMSO controls; details: 10 µM; 24 h; SM minimal medium; subpopulation (auxotrophy): H
Summary of the method: as §1

[6] = system: Saccharomyces cerevisiae BY4741 SeMeCo community; test: z-score of subpopulation abundance vs DMSO median, subpopulation auxotrophic for LU; higher = larger share of this subpopulation than in DMSO controls; details: 10 µM; 24 h; SM minimal medium; subpopulation (auxotrophy): LU
Summary of the method: as §1

[7] = system: Saccharomyces cerevisiae BY4741 SeMeCo community; test: z-score of subpopulation abundance vs DMSO median, subpopulation auxotrophic for LM; higher = larger share of this subpopulation than in DMSO controls; details: 10 µM; 24 h; SM minimal medium; subpopulation (auxotrophy): LM
Summary of the method: as §1

[8] = system: Saccharomyces cerevisiae BY4741 SeMeCo community; test: z-score of subpopulation abundance vs DMSO median, subpopulation auxotrophic for HM; higher = larger share of this subpopulation than in DMSO controls; details: 10 µM; 24 h; SM minimal medium; subpopulation (auxotrophy): HM
Summary of the method: as §1

[9] = system: Saccharomyces cerevisiae BY4741 SeMeCo community; test: z-score of subpopulation abundance vs DMSO median, subpopulation auxotrophic for HU; higher = larger share of this subpopulation than in DMSO controls; details: 10 µM; 24 h; SM minimal medium; subpopulation (auxotrophy): HU
Summary of the method: as §1

[10] = system: Saccharomyces cerevisiae BY4741 SeMeCo community; test: z-score of subpopulation abundance vs DMSO median, subpopulation auxotrophic for UM; higher = larger share of this subpopulation than in DMSO controls; details: 10 µM; 24 h; SM minimal medium; subpopulation (auxotrophy): UM
Summary of the method: as §1

[11] = system: Saccharomyces cerevisiae BY4741 SeMeCo community; test: z-score of subpopulation abundance vs DMSO median, subpopulation auxotrophic for HL; higher = larger share of this subpopulation than in DMSO controls; details: 10 µM; 24 h; SM minimal medium; subpopulation (auxotrophy): HL
Summary of the method: as §1

[12] = system: Saccharomyces cerevisiae BY4741 SeMeCo community; test: z-score of subpopulation abundance vs DMSO median, subpopulation auxotrophic for HLU; higher = larger share of this subpopulation than in DMSO controls; details: 10 µM; 24 h; SM minimal medium; subpopulation (auxotrophy): HLU
Summary of the method: as §1

[13] = system: Saccharomyces cerevisiae BY4741 SeMeCo community; test: z-score of subpopulation abundance vs DMSO median, subpopulation auxotrophic for HUM; higher = larger share of this subpopulation than in DMSO controls; details: 10 µM; 24 h; SM minimal medium; subpopulation (auxotrophy): HUM
Summary of the method: as §1

[14] = system: Saccharomyces cerevisiae BY4741 SeMeCo community; test: z-score of subpopulation abundance vs DMSO median, subpopulation auxotrophic for LUM; higher = larger share of this subpopulation than in DMSO controls; details: 10 µM; 24 h; SM minimal medium; subpopulation (auxotrophy): LUM
Summary of the method: as §1

[15] = system: Saccharomyces cerevisiae BY4741 SeMeCo community; test: z-score of subpopulation abundance vs DMSO median, subpopulation auxotrophic for HLUM; higher = larger share of this subpopulation than in DMSO controls; details: 10 µM; 24 h; SM minimal medium; subpopulation (auxotrophy): HLUM
Summary of the method: as §1

[16] = system: Saccharomyces cerevisiae BY4741 SeMeCo community; test: z-score of subpopulation abundance vs DMSO median, subpopulation auxotrophic for U; higher = larger share of this subpopulation than in DMSO controls; details: 10 µM; 24 h; SM minimal medium; subpopulation (auxotrophy): U
Summary of the method: as §1

[17] = system: Saccharomyces cerevisiae BY4741 SeMeCo community; test: z-score of subpopulation abundance vs DMSO median, subpopulation auxotrophic for HLM; higher = larger share of this subpopulation than in DMSO controls; details: 10 µM; 24 h; SM minimal medium; subpopulation (auxotrophy): HLM
Summary of the method: as §1

Row | SMILES | mean cell size [1] | z-score of prototroph abundance [2] | z-score of subpopulation abundance [3] | z-score of subpopulation abundance [4] | z-score of subpopulation abundance [5] | z-score of subpopulation abundance [6] | z-score of subpopulation abundance [7] | z-score of subpopulation abundance [8] | z-score of subpopulation abundance [9] | z-score of subpopulation abundance [10] | z-score of subpopulation abundance [11] | z-score of subpopulation abundance [12] | z-score of subpopulation abundance [13] | z-score of subpopulation abundance [14] | z-score of subpopulation abundance [15] | z-score of subpopulation abundance [16] | z-score of subpopulation abundance [17]
1 | COc1cc(NS(=O)(=O)c2ccc(N)cc2)nc(OC)n1 [SulfadiMethoxine sodium] | 12.4 ± 0.15 | 0.53 | 0.96 | -0.99 | -0.13 | -0.82 | -0.45 | 0.06 | 0.29 | -0.12 | -0.28 | -0.72 | -0.22 | -0.37 | -0.21 | – | –
2 | CC1(C)S[C@@H]2[C@H](NC(=O)[C@H](N)c3ccc(O)cc3)C(=O)N2[C@H]1C(=O)O [Amoxicillin Sodium] | 12.5 ± 0.31 | 0.37 | 0.97 | -0.33 | -0.8 | -0.7 | -1.17 | -0.22 | -0.71 | -0.03 | – | -0.65 | -0.13 | -0.05 | -0.2 | -0.06 | –
3 | CNCCC(Oc1ccc(C(F)(F)F)cc1)c1ccccc1 (stereo not drawn) [Fluoxetine HCl] | 12.4 ± 0.14 | 0.06 | 0.18 | -0.14 | -0.47 | 0.51 | 0 | -0.49 | – | 0.29 | – | 0.27 | -0.15 | 0.21 | 0.65 | 0 | –
4 | CCCCCOc1ccccc1/C(=C\SC)n1ccnc1 [Neticonazole Hydrochloride] | 11.8 ± 0.13 | – | -1.87 | -1.5 | 16.5 | -2.84 | -1.01 | 3.53 | 6.23 | 14.5 | – | 2.52 | 6.29 | – | 13 | -1.45 | –
5 | CONC(=O)Nc1ccc(-c2sc3c(c2CN(C)C)c(=O)n(-c2ccc(OC)nn2)c(=O)n3Cc2c(F)cccc2F)cc1 [Relugolix] | 12.2 ± 0.23 | 0.18 | -1.52 | 0.15 | – | -0.09 | -0.08 | -0.86 | 0.09 | -0.12 | -0.26 | 0.32 | -0.45 | – | 0.58 | 0.32 | –
6 | Cc1cc(NS(=O)(=O)c2ccc(N)cc2)nc(C)n1 [sulfaisodimidine] | – | -0.51 | 0.59 | 0.19 | -1.29 | 0.99 | 0.12 | 0.38 | 0.09 | 0.16 | -0.94 | 0.38 | – | 0.42 | 0.48 | 0.36 | -0.45
7 | CSCC1CN(/N=C/c2ccc([N+](=O)[O-])o2)C(=O)O1 (stereo not drawn) [Nifuratel] | 13.05 ± 0.13 | 1.73 | 3.2 | 3.68 | 5.51 | -5.94 | 3.06 | 1.92 | -5.85 | – | 4.21 | -1.21 | -2.83 | -2.95 | 1.35 | -7.52 | –
8 | COc1ccc(C(Cl)=C(c2ccc(OC)cc2)c2ccc(OC)cc2)cc1 [Chlorotrianisene] | – | -0.67 | 1.26 | 0.44 | – | 0.41 | 1.34 | – | – | 0.15 | 0.2 | 1.95 | – | 0.76 | 1.18 | 0.17 | 3.27
